Here are results for 38 compounds from PubChem BioAssay (Tox21).

The structures appear in SMILES notation. Several values for one entry are separate records, joined by “and”; a condition that tells them apart may be missing. Equal values may be shown once. Results filed as inconclusive are left out. Where a call stands in place of a potency, no number is given. Where a structure was tested more than once in an assay, its records may differ in their call. Activity calls are given as the source filed them. The call rests on the fitted dose curve; in most records, active means well fitted activation curve with a large enough effect in the repeat runs; inconclusive means weak or mixed curves; inactive means flat fitted curve, though single readings scatter.

One test is described as follows: A CellTox Green Cytotoxicity Assay to monitor cytotoxicity in HepG2 cells - 0 hour (AID 1224882). Further: nearly all actives have a fitted effect of over 35% in size. As to conditions: CellTox Green fluorescence; series mostly up to 76.8 µM; cytotoxicity: at the top concentration. The gist of the method:
(§1)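 HepG2 cells were seeded together with the CellTox Green dye at 600 cells/well, left 5 h at 37 C/5% CO2, then given compounds in DMSO. Fluorescence from dye bound to dead-cell DNA was read repeatedly over 40 h of treatment at 37 C.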
Take `CCCCC(=O)O`: the Potency entry was “inactive”.

On to `CC(O)CNCC(C)O` (centres undefined), for which the Potency result is “inactive”.

As for `CC(C)c1ccc(C(C)C)cc1`, the Potency result is “inactive”.

For the compound `NC1CCCCC1N` (centres undefined), the Potency entry is “inactive”.

Take `CCCOCC(C)O` (centres undefined): the Potency entry was “inactive”.

With `Cc1ccc(C)c(S(=O)(=O)O)c1`, the Potency result was “inactive”.

With `CCCCCCCCO`, the Potency result is “inactive”.

Take `C=CC(=O)NCOCCCC`: the Potency entry is “inactive”.

With `O=C1C(N(CO)C(=O)NCO)N(CO)C(=O)N1CO` (centres undefined), the Potency entry was “inactive”.

As for `NCCNCCNCCN`, the “cytotoxicity” value is -10.3% (inactive).

Take `COc1ccc(N)c(OC)c1`: the Potency entry was “inactive”.

Regarding `O=C(Cl)c1ccc(C(=O)Cl)cc1`, the Potency entry is “inactive”.

As for `CC(=O)OC(C)(C)C1CC=C(C)CC1` (centres undefined), the Potency entry was “inactive”.

As to `CC(=O)OCCC(C)C`, the Potency result was “inactive”.

For `CO[Si](CCCNCCN)(OC)OC`, the “cytotoxicity” value was -3.94% (inactive).

Consider `CCn1cc(C(=O)O)c(=O)c2cc3c(cc21)OCO3`, for which the Potency result is “inactive”.

With `CC1(C)[C@@H](O[C@H]2O[C@H](C(=O)O)[C@@H](O)[C@H](O)[C@H]2O[C@@H]2O[C@H](C(=O)O)[C@@H](O)[C@H](O)[C@H]2O)CC[C@]2(C)[C@H]3C(=O)C=C4[C@@H]5C[C@@](C)(C(=O)O)CC[C@]5(C)CC[C@@]4(C)[C@]3(C)CC[C@@H]12`, the Potency entry is “inactive”.

Regarding `CCCCCCCC(=O)O`, the Potency entry is “inactive”.

Consider `CCCCCC(C)=O`, for which the Potency entry was “inactive”.

Turning to `COc1cc(NC(=O)CC(C)=O)c(OC)cc1Cl`, the Potency entry is “inactive”.

As to `COCN(COC)c1nc(N(COC)COC)nc(N(COC)COC)n1`, the Potency result was “inactive”.

With `Brc1ccc(Oc2ccc(Br)cc2)cc1`, the Potency entry is “inactive”.

Take `O=C(NCC1CCCCN1)c1cc(OCC(F)(F)F)ccc1OCC(F)(F)F` (centres undefined): the Potency entry is “inactive”.

Consider `CCOC(=O)c1ccc(O)cc1`, for which the Potency entry was “inactive”.

With `Oc1ccc(Cc2ccccc2O)cc1`, the Potency entry was “inactive”.

Take `COC(=O)/C=C\C(=O)OC`: the Potency entry was “inactive”.

Regarding `Cc1ccc([N+](=O)[O-])cc1N`, the Potency entry is “inactive”.

Take `CCOC(=O)CC(=O)OCC`: the Potency entry was “inactive”.

As to `OCC(O)CS` (centres undefined), the Potency entry is “inactive”.

Consider `Cc1ccc(Cl)cc1`, for which the Potency result is “inactive”.

`O=c1n(CCCN2CCN(c3cccc(Cl)c3)CC2)nc2ccccn12`: the Potency result is “inactive”.

Consider `Nc1cccc(N)n1`, for which the Potency result is “inactive”.

Turning to `CC1(C)C(=O)N(Cl)C(=O)N1Cl`, the Potency entry was “inactive”.

In the case of `Cc1nnc(NS(=O)(=O)c2ccc(N)cc2)s1`, the Potency entry is “inactive”.

With `CS(=O)(=O)c1ccc(Cl)cc1`, the Potency result is “inactive”.

`Cc1ccccc1C=O`: the Potency result was “inactive”.

On to `N#CCC(=O)O`, for which the Potency result was “inactive”.

For `OCc1ccc(Cl)cc1Cl`, the Potency entry is “inactive”.

Another test can be described thus: A CellTox Green Cytotoxicity Assay to monitor cytotoxicity in HepG2 cells - 32 hour (AID 1224883). Further: nearly all actives have a fitted effect of over 50% in size. Further: potency means the concentration at half of the fitted maximal effect. As to conditions: CellTox Green fluorescence; series mostly up to 76.8 µM; cytotoxicity increase: at the top concentration. The essentials:
as §1
For `CCCCC(=O)O`, the Potency entry is “inactive”.

`CC(O)CNCC(C)O` (centres undefined): the Potency entry was “inactive”.

`CC(C)c1ccc(C(C)C)cc1`: the Potency entry was “inactive”.

Turning to `NC1CCCCC1N` (centres undefined), the Potency entry was “inactive”.

Turning to `CCCOCC(C)O` (centres undefined), the Potency entry was “inactive”.

Consider `Cc1ccc(C)c(S(=O)(=O)O)c1`, for which the Potency result was “inactive”.

For the compound `CCCCCCCCO`, the Potency entry is “inactive”.

For `C=CC(=O)NCOCCCC`, the Potency result was “inactive”.

Take `O=C1C(N(CO)C(=O)NCO)N(CO)C(=O)N1CO` (centres undefined): the Potency entry was “inactive”.

Turning to `NCCNCCNCCN`, the Potency entry was “inactive”.

For the compound `COc1ccc(N)c(OC)c1`, the Potency entry is “inactive”.

Turning to `O=C(Cl)c1ccc(C(=O)Cl)cc1`, the Potency entry was “inactive”.

With `CC(=O)OC(C)(C)C1CC=C(C)CC1` (centres undefined), the Potency entry was “inactive”.

`CC(=O)OCCC(C)C`: the Potency entry is “inactive”.

Regarding `CO[Si](CCCNCCN)(OC)OC`, the Potency entry was “inactive and 49 µM (active)”.

For `CCn1cc(C(=O)O)c(=O)c2cc3c(cc21)OCO3`, the Potency entry is “inactive”.

`CC1(C)[C@@H](O[C@H]2O[C@H](C(=O)O)[C@@H](O)[C@H](O)[C@H]2O[C@@H]2O[C@H](C(=O)O)[C@@H](O)[C@H](O)[C@H]2O)CC[C@]2(C)[C@H]3C(=O)C=C4[C@@H]5C[C@@](C)(C(=O)O)CC[C@]5(C)CC[C@@]4(C)[C@]3(C)CC[C@@H]12`: the Potency result is “inactive”.

Consider `CCCCCCCC(=O)O`, for which the Potency result was “inactive”.

In the case of `CCCCCC(C)=O`, the “cytotoxicity increase” value is -5.24% (inactive).

As to `COc1cc(NC(=O)CC(C)=O)c(OC)cc1Cl`, the Potency result is “inactive”.

Regarding `COCN(COC)c1nc(N(COC)COC)nc(N(COC)COC)n1`, the Potency result was “inactive”.

`Brc1ccc(Oc2ccc(Br)cc2)cc1`: the Potency entry is “inactive”.

Regarding `O=C(NCC1CCCCN1)c1cc(OCC(F)(F)F)ccc1OCC(F)(F)F` (centres undefined), the Potency entry was “inactive”.

`CCOC(=O)c1ccc(O)cc1`: the Potency entry was “inactive”.

With `Oc1ccc(Cc2ccccc2O)cc1`, the Potency result is “inactive”.

As for `COC(=O)/C=C\C(=O)OC`, the “cytotoxicity increase” value is -6.97% [at 35.3 µM] (inactive).

With `Cc1ccc([N+](=O)[O-])cc1N`, the Potency result is “inactive”.

For the compound `CCOC(=O)CC(=O)OCC`, the Potency result is “inactive”.

For `OCC(O)CS` (centres undefined), the Potency result was “inactive”.

Turning to `Cc1ccc(Cl)cc1`, the Potency result was “inactive”.

With `O=c1n(CCCN2CCN(c3cccc(Cl)c3)CC2)nc2ccccn12`, the Potency result was “inactive”.

As to `Nc1cccc(N)n1`, the Potency result is “inactive”.

As to `CC1(C)C(=O)N(Cl)C(=O)N1Cl`, the Potency entry is “inactive”.

`Cc1nnc(NS(=O)(=O)c2ccc(N)cc2)s1`: the Potency entry is “inactive”.

As for `CS(=O)(=O)c1ccc(Cl)cc1`, the “cytotoxicity increase” value was 0.852% (inactive).

For the compound `Cc1ccccc1C=O`, the Potency entry is “inactive”.

With `N#CCC(=O)O`, the Potency entry was “inactive”.

In the case of `OCc1ccc(Cl)cc1Cl`, the Potency result is “inactive”.

The next test in a line: A CellTox Green Cytotoxicity Assay to monitor cytotoxicity in HEK293 cells - 8 hour (AID 1224884). Further: nearly all actives have a fitted effect of over 35% in size. As to conditions: CellTox Green fluorescence; series mostly up to 76.8 µM; cytotoxicity increase: at the top concentration. The essentials: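 HEK293 cells premixed with CellTox Green dye were seeded at 600 cells/well and left 5 h at 37 C/5% CO2 before pin transfer of 23 nL compound in DMSO. Fluorescence from dye bound to dead-cell DNA was read during 40 h treatment.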
For `CCCCC(=O)O`, the Potency result was “inactive”.

Consider `CC(O)CNCC(C)O` (centres undefined), for which the Potency entry was “inactive”.

On to `CC(C)c1ccc(C(C)C)cc1`, for which the Potency entry was “inactive”.

With `NC1CCCCC1N` (centres undefined), the Potency result is “inactive”.

For the compound `CCCOCC(C)O` (centres undefined), the Potency entry is “inactive”.

For the compound `Cc1ccc(C)c(S(=O)(=O)O)c1`, the Potency entry was “inactive”.

On to `CCCCCCCCO`, for which the Potency entry was “inactive”.

Take `C=CC(=O)NCOCCCC`: the Potency entry was “inactive”.

As for `O=C1C(N(CO)C(=O)NCO)N(CO)C(=O)N1CO` (centres undefined), the Potency entry is “inactive”.

`NCCNCCNCCN`: the Potency result is “inactive”.

Turning to `COc1ccc(N)c(OC)c1`, the Potency entry was “inactive”.

For the compound `O=C(Cl)c1ccc(C(=O)Cl)cc1`, the Potency entry is “inactive”.

With `CC(=O)OC(C)(C)C1CC=C(C)CC1` (centres undefined), the Potency entry is “inactive”.

Take `CC(=O)OCCC(C)C`: the Potency entry was “inactive”.

As to `CO[Si](CCCNCCN)(OC)OC`, the Potency entry was “inactive”.

As to `CCn1cc(C(=O)O)c(=O)c2cc3c(cc21)OCO3`, the Potency entry was “inactive”.

As to `CC1(C)[C@@H](O[C@H]2O[C@H](C(=O)O)[C@@H](O)[C@H](O)[C@H]2O[C@@H]2O[C@H](C(=O)O)[C@@H](O)[C@H](O)[C@H]2O)CC[C@]2(C)[C@H]3C(=O)C=C4[C@@H]5C[C@@](C)(C(=O)O)CC[C@]5(C)CC[C@@]4(C)[C@]3(C)CC[C@@H]12`, the Potency entry is “inactive”.

As to `CCCCCCCC(=O)O`, the Potency result is “inactive”.

In the case of `CCCCCC(C)=O`, the Potency entry was “inactive”.

With `COc1cc(NC(=O)CC(C)=O)c(OC)cc1Cl`, the Potency result is “inactive”.

Turning to `COCN(COC)c1nc(N(COC)COC)nc(N(COC)COC)n1`, the Potency entry is “inactive”.

As for `Brc1ccc(Oc2ccc(Br)cc2)cc1`, the Potency result is “inactive”.

Turning to `O=C(NCC1CCCCN1)c1cc(OCC(F)(F)F)ccc1OCC(F)(F)F` (centres undefined), the Potency entry is “inactive”.

As to `CCOC(=O)c1ccc(O)cc1`, the Potency entry was “inactive”.

As to `Oc1ccc(Cc2ccccc2O)cc1`, the Potency entry was “inactive”.

`COC(=O)/C=C\C(=O)OC`: the Potency entry was “inactive”.

Take `Cc1ccc([N+](=O)[O-])cc1N`: the Potency entry is “inactive”.

As for `CCOC(=O)CC(=O)OCC`, the Potency result was “inactive”.

Regarding `OCC(O)CS` (centres undefined), the Potency result is “inactive”.

With `Cc1ccc(Cl)cc1`, the Potency entry is “inactive”.

In the case of `O=c1n(CCCN2CCN(c3cccc(Cl)c3)CC2)nc2ccccn12`, the Potency result is “inactive”.

For the compound `Nc1cccc(N)n1`, the Potency result was “inactive”.

Take `CC1(C)C(=O)N(Cl)C(=O)N1Cl`: the Potency result was “inactive”.

Take `Cc1nnc(NS(=O)(=O)c2ccc(N)cc2)s1`: the Potency entry was “inactive”.

As for `CS(=O)(=O)c1ccc(Cl)cc1`, the Potency result was “inactive”.

With `Cc1ccccc1C=O`, the Potency entry is “inactive”.

Take `N#CCC(=O)O`: the “cytotoxicity increase” value is 3.72% (inactive).

On to `OCc1ccc(Cl)cc1Cl`, for which the Potency result is “inactive”.
